This excerpt belongs to a sample that is enriched for hits.
12-LOX inh: inhibitors of human 12S-lipoxygenase ALOX12. P18054. actives 1.1% (n = 580,000). purified 12hLO, xylenol orange hydroperoxide absorbance. Potency, µM (titrated, usually from 108 µM), inactives show at the highest dose activity change, negative = inhibition, actives largely listed as inhibitors; note: potency is the fitted concentration of half-maximal effect
Target sequence (P18054 whole entry, looked up): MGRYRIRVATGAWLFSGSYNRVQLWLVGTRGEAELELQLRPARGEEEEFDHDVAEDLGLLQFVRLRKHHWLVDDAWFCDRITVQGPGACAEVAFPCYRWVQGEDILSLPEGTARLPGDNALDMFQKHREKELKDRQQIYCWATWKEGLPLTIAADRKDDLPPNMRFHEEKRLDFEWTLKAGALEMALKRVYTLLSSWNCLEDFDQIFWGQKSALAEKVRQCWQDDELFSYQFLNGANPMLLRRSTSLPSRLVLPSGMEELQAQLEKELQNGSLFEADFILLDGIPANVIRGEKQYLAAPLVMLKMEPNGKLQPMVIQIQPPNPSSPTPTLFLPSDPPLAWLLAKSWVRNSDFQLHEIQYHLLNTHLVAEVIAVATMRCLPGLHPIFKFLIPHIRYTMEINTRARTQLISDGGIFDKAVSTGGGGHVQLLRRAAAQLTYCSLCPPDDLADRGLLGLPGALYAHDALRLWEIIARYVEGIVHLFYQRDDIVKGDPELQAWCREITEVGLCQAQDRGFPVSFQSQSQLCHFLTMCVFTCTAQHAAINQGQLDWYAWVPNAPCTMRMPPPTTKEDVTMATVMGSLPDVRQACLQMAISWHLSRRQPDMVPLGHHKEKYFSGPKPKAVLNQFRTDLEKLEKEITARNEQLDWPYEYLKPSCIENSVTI
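Purified human 12hLO (150 nM final) in 25 mM Hepes, 0.01% Triton X-100, pH 7.0 was preincubated 15 min at room temperature with compound. Then 40 uM arachidonic acid was added, 30 min. Hydroperoxide was read by Fe-XO absorbance ratio 573/405 nm.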
IL1B secr inh: inhibitors of inflammasome signaling (IL-1 beta secretion). THP-1 LPS/ATP IL-1B secretion, AlphaLISA, 16 h; hits give low values. activity change, % at 57.5 µM. actives 4.7% (n = 360,000). AID 743279; in the data active = activity change below about -50%; inconclusive = mostly about -30% to -49%
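Secreted IL-1B measured by AlphaLISA bead assay after 16 h compound exposure of THP-1 cells; compounds (final up to 57.5 uM) added 1 h before LPS (250 ng/mL) and ATP (1.25 mM) stimulation; lower signal means less secretion.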
TDP1 cell CPT: DT40-hTDP1 cell growth loss with CPT; chicken DT40 Tdp1-/-;hTDP1 cells + 20 nM CPT, ATP luminescence, 48 h; Potency, µM (doses to about 46.2 µM), for inactives: top-dose activity change, negative = growth inhibition, hits mostly inhibitors; actives 12% (n = 420,000); AID 686979; note: potency is the fitted concentration of half-maximal effect; nearly all actives have a fitted effect of over 55% in size
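Chicken DT40 Tdp1-/- cells complemented with human TDP1, 400 cells/well, exposed to compounds plus 20 nM camptothecin for at least 48 h at 37 C; viability read as ATP content by CellTiter-Glo luminescence.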
TDP1 cell noCPT: qHTS for Inhibitors of human tyrosyl-DNA phosphodiesterase 1 (TDP1): qHTS in cells in absence of CPT; actives 15% (n = 420,000); AID 686978, 2013; Potency, µM (series often up to 46.2 µM), for inactives: at the top dose activity change, negative = growth inhibition, hits mostly inhibitors; DT40 Tdp1-/- hTDP1 cells, no CPT, ATP luminescence, 48 h; note: potency is the fitted concentration of half-maximal effect; nearly all actives have a fitted effect of over 55% in size
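No-CPT arm: Tdp1-/-;hTDP1 DT40 cells (400/well) plus compounds, incubated ≥48 hr at 37 °C. Readout CellTiter-Glo luminescence.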
HT1080 IDH1KD tx: toxicity to HT-1080 IDH1 knockdown cells (counter line). AID 686971. Potency, µM (series often up to 46.1 µM), for the others: at the top dose activity, negative = toxicity, most hits filed as cytotoxic. actives 2% (n = 360,000). HT-1080 IDH1 knockdown viability, ATP luminescence, 48 h;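 note: potency is the fitted concentration of half-maximal effect; 0% = DMSO wells and -100% = cell-free medium wells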
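Cytotoxicity counter-line: IDH1KD HT-1080, 48 h, CellTiter-Glo. Curves classed by r2, magnitude and activity.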
HT1080-NT tox: kills 2HG-producing HT-1080-NT fibrosarcoma cells; HT-1080-NT fibrosarcoma viability, CellTiter-Glo ATP luminescence, 48 h; Potency, µM (highest dose often 46.1 µM), without a hit: at the top dose activity, negative = less viability, actives largely listed as cytotoxic; AID 686970; actives 1.6% (n = 360,000);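 note: NT is the 2HG producing partner of a matched IDH1 knockdown line; potency is the fitted concentration of half-maximal effect; 0% = DMSO-treated cells and -100% = media-only wells without cells; nearly all actives have a fitted effect of over 55% in size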
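Viability of the 2HG-overproducing fibrosarcoma line after 48 hours of compound exposure at 37 degrees C was determined by luminescence with CellTiter-Glo, and concentration-effect curves were then fitted and categorized.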
Numbers without * were called inactive; ? = inconclusive; · = no result given; ! = not confirmed by another sample; [ ] = remark or other dose. Unless noted, calls come from the whole dose curve; as a rule, active = well fitted curve in the direction sought with a large enough effect; inconclusive = small, poorly fitted or top-dose-only effect, or another doubt; inactive = no such curve, though single readings can be large; an effect the other way counts as inactive or inconclusive. Unless noted, % is set by controls: 0 for no effect and ±100 for the full control effect.

SMILES | 12-LOX inh | IL1B secr inh | TDP1 cell CPT | TDP1 cell noCPT | HT1080 IDH1KD tx | HT1080-NT tox
COc1ccc(-c2cc(C(F)(F)F)n3ncc(C(=O)NCC4CCCO4)c3n2)cc1 (configuration not stated) | 4% | -4 | ? | ? | -1% | -2%
COCC(=O)NC[C@@H]1C=C(C)[C@H](CC(=O)N2CCN(C(C)=O)CC2)C[C@H]1C(C)C | -2%[176 µM] | · | · | · | · | ·
CCN1CCN(c2ncc3c(n2)CCN(Cc2ccc(C)s2)C3)CC1 | -5% | · | ? | ? | · | ·
CCOC(=O)N1CCC(Nc2c(-c3ccccc3)c(=O)c2=O)CC1 | -12% | 6 | ? | 23µM* | 13% | 0%
CNc1ncnc2c1ncn2[C@H]1CN(CCN2CCOCC2)C[C@@H](CO)O1 | -2% | -29 | 11% | 8% | 12% | 4%
CC1(C(=O)NS(=O)(=O)C2CC2)CCCN(C(=O)c2ccc(C(F)(F)F)cc2)C1 (configuration not stated) | 6% | 34 | 0.73µM* | 0.65µM* | 12% | 13%
COC(=O)c1ccc2c(c1)c(C#Cc1ccccc1)c(-c1ccccc1)n2C | -12% | 13 | 21µM* | 16µM* | 1% | 8%
COc1ccccc1NC(=O)c1oc2ccccc2c1NC(=O)C1CC1 | 0% | 0 | ? | ? | ? | -30%
O=C(NC1CCCc2nc(-c3cccnc3)ncc21)c1cn[nH]c1-n1cnnn1 (configuration not stated) | 6% | · | · | · | · | ·
Cc1ccc(C)c(NC(=O)c2nn(-c3ccccc3)c(=O)c3ccccc23)c1 | 25% | · | · | · | · | ·
CN(C)CCCNC(=O)C[C@H]1C[C@H](C(=O)N2CCCCC2)[C@@]2(CCc3ccccc3)c3[nH]c4cc(-c5ccco5)ccc4c3CCN2C1=O | ? | -8 | ? | ? | ? | 26µM*
COc1cc(CNc2ccc(C(=O)O)cc2)cc(Br)c1OCC(=O)NC(C)(C)C | -26% | 12 | 7% | ? | 12% | 9%
COc1ccc(Cl)cc1NC(=O)c1cn(C2CCCCC2)c(=O)c2c1c1ccccc1n2C | -21% | · | ? | ? | · | ·
Cc1[nH]n(-c2ccccc2)c(=O)c1/C=N/NC(=O)c1ccccc1F | 0% | 27 | 6.5µM* | 5.2µM* | ? | ?
Cn1c(-c2ccc(F)cc2)cc2onc(-c3c(F)cccc3Cl)c2c1=O | -27% | -17 | 13µM* | ? | 4% | 6%
O=[N+]([O-])c1ccccc1S(=O)(=O)Nc1ccccc1 | 0% | · | · | · | · | ·
COCC(C)n1c(C)cc(C(=O)COC(=O)c2c(C)nn(-c3ccccc3)c2C)c1C (configuration not stated) | -21% | -56* | ? | ? | -3% | -1%
COc1ccc(F)cc1C(=O)C(=O)O | 8.9µM* | · | · | · | · | ·
COCCn1nnnc1C(c1cccs1)N1CCN(c2cc(C)ccc2C)CC1 (configuration not stated) | ? | -53* | ? | ? | -30% | -21%
CCc1noc(C)c1C(=O)OCC(=O)N1CCc2ccccc21 | 20% | 0 | 5% | 2.3µM* | -3% | -5%
C/C=C(\C)C(=O)N[C@@H](C)CN1C2=NC[C@H](C(C)C)N2C[C@H]1Cc1ccc(OC)cc1 | -4% | 14 | -6% | -13% | 1% | 12%
COCCNC(=O)c1ccc2c(c1)N(Cc1cc(C)ccc1C)C(=O)c1ccccc1S2=O (configuration not stated) | -19% | · | ? | 15µM* | · | ·
CC(=O)c1c(C)oc2c(Cl)cc(NS(=O)(=O)c3ccc(C(C)(C)C)cc3)cc12 | 21% | · | · | · | · | ·
NS(=O)(=O)c1ccc(CNc2nc(-c3cccnc3)nc3ccccc23)cc1 | -10% | ? | ? | 15µM* | -9% | -7%
CCN1C(=O)[C@H]2[C@@H](c3ccc(OC)cc3)N[C@]3(CCCN(Cc4ccc(C(F)(F)F)cc4)C3=O)[C@H]2C1=O | 32µM* | 1 | ? | 18µM* | -1% | 0%
SMILES | 12-LOX inh | IL1B secr inh | TDP1 cell CPT | TDP1 cell noCPT | HT1080 IDH1KD tx | HT1080-NT tox
CCS(=O)(=O)c1ncc(CN(C)CCOc2ccc(C)cc2)n1Cc1ccccc1 | 59% | · | · | · | · | ·
COc1ccc(S(=O)(=O)N2CCCN(CC(=O)Nc3ccc(OC)cc3OC)CC2)cc1 | -19% | · | ? | 12µM* | · | ·
Fc1ccc(-c2cc(C(F)(F)F)[nH]n2)cc1 | 0% | · | · | · | · | ·
O=C(C1CCOCC1)N1CCC(N2C(=O)C(O)C23CCCCC3)CC1 (configuration not stated) | 5% | · | · | · | · | ·
COc1ccc(C(=O)N(CN2CCCC2=O)c2ccc(C)cc2)cc1 | -22% | 22 | ? | 15µM* | -10% | -4%
C[S+](=O)([O-])N1CC2ON=C(C(=O)NCc3ccc(F)cc3)C2C1 (configuration not stated) | 13%[6.33 µM] | · | · | · | · | ·
c1ccc(N2CCCC(c3nccn3Cc3ccncc3)C2)nc1 (configuration not stated) | 23% | · | · | · | · | ·
C/C(=N\O)c1ccc(N2C(=O)C3CC=C(Cl)CC3C2=O)cc1 (configuration not stated) | -5% | 22 | 0% | 5% | 1% | -5%
CCOC(=O)C1=C(C)NC2=C(C(=O)CC(C)(C)C2)C1c1cccc(C)n1 (configuration not stated) | 0% | 25 | -8% | -3% | -5% | 2%
Cc1c(CCC(=O)NC2CCS(=O)(=O)C2)c(=O)oc2cc(O)ccc12 (configuration not stated) | -10% | · | · | · | · | ·

Assay outcomes deposited in PubChem by National Center for Advancing Translational Sciences (NCATS).
